Data published in PubChem BioAssay (NCI).
About 83,000 compounds went through this panel and 20% of them were active in at least one assay; those are over-represented in the sample as a whole.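 Method: cells in 96-well plates; compound added at one concentration; 48 h incubation; percent growth measured; values under 10 scored active.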 A number with no mark means an inactive call. Active and inactive are the calls of the source.

Assays:
Experiment in all cases: NCI-60 one-dose screen, 48 h (100 = growth as untreated, 0 = no growth, -100 = all killed)
Conditions in all cases: 10 µM unless noted
DU-145 prostate = tested on: DU-145 prostate
K-562 leukemia = tested on: K-562 leukemia
MALME-3M melanoma = tested on: MALME-3M melanoma
MDA-MB-231 breast = tested on: MDA-MB-231 breast
RXF 393 renal = tested on: RXF 393 renal
SF-268 CNS = tested on: SF-268 CNS
SF-295 CNS = tested on: SF-295 CNS
SF-539 CNS = tested on: SF-539 CNS
UACC-257 melanoma = tested on: UACC-257 melanoma
M14 melanoma = tested on: M14 melanoma
HCT-15 colon = tested on: HCT-15 colon
HT29 colon = tested on: HT29 colon
SNB-75 CNS = tested on: SNB-75 CNS
SNB-19 CNS = tested on: SNB-19 CNS
U251 CNS = tested on: U251 CNS
PC-3 prostate = tested on: PC-3 prostate
SK-MEL-5 melanoma = tested on: SK-MEL-5 melanoma
UACC-62 melanoma = tested on: UACC-62 melanoma
LOX IMVI melanoma = tested on: LOX IMVI melanoma
SK-MEL-28 melanoma = tested on: SK-MEL-28 melanoma

| Structure (SMILES) | growth (DU-145 prostate) | growth (K-562 leukemia) | growth (MALME-3M melanoma) | growth (MDA-MB-231 breast) | growth (RXF 393 renal) | growth (SF-268 CNS) | growth (SF-295 CNS) | growth (SF-539 CNS) | growth (UACC-257 melanoma) | growth (M14 melanoma) | growth (HCT-15 colon) | growth (HT29 colon) | growth (SNB-75 CNS) | growth (SNB-19 CNS) | growth (U251 CNS) | growth (PC-3 prostate) | growth (SK-MEL-5 melanoma) | growth (UACC-62 melanoma) | growth (LOX IMVI melanoma) | growth (SK-MEL-28 melanoma) |
| --- | --- | --- | --- | --- | --- | --- | --- | --- | --- | --- | --- | --- | --- | --- | --- | --- | --- | --- | --- | --- |
| Nc1n[nH]c2cc(F)c([C@@H]3Nc4c(F)cc5[nH]ncc5c4[C@H]4C5CCC(C5)[C@@H]34)cc12 (stereo not given in full) | -0.222% (active) | 11.6% | 46.3% | 15.5% | 41.3% | 10.5% | 15% | 4.53% (active) | 72.4% | 21.2% | 6.76% (active) | 17% | -20.9% (active) | 53.1% | 33.2% | 22.5% | 8.05% (active) | 35.3% | 20.2% | 52.8% |
| CNC(=O)NCC1OC(n2cnc3c(NC(=O)Nc4ccccc4)ncnc32)C(O[Si](C)(C)C(C)(C)C)C1CC(=O)N(C)OC (stereo not given) | 25.3% | 16.1% | 12.3% | 15.2% | -68.2% (active) | 33.2% | -41.2% (active) | 0.123% (active) | 5.59% (active) | 34.4% | 11.9% | -25.5% (active) | -7.28% (active) | 37.2% | -15.2% (active) | -20.8% (active) | 25.9% | 34.4% | 18.6% | 7.73% (active) |
| COc1ccc(NC(=O)c2nc(-c3cc(OC)c(OC)c(OC)c3)n(-c3cccc4ccccc34)n2)cc1OC | 70.4% | 35.4% | 52.8% | 27% | 66.1% | 58.6% | 52.6% | 35% | 57.5% | 48% | 14.5% | 30% | 24.4% | 52.3% | 52.4% | 39.8% | 32.4% | 31% | 25.2% | 55.4% |
| COc1ccc(-c2csc(C3=C(O)CN(C(C)C)C3=N)n2)cc1OC | 108% | 87.7% | 96.4% | 81.1% | 83.6% | 117% | 113% | 88.9% | 105% | 136% | 103% | 102% | 112% | 104% | 98.3% | 35.3% | 82.5% | 97.3% | 94.1% | 123% |
| COc1cccc(-c2nc3sccn3c2/C=C/C(=O)c2ccc(C(F)(F)F)cc2)c1 | 88.4% | 51.8% | 104% | 89.6% | 67.7% | 89.2% | 106% | 96.6% | 73.9% | 85.4% | 69.1% | 75.3% | 81.7% | 79.7% | 83.2% | 63.2% | 71.5% | 66.1% | 88.3% | 83.6% |
| COc1ccc(-c2nc3c(c(=O)n2C(C)=O)C(c2ccc(Cl)cc2)c2sc4c(Cl)cccc4c2O3)cc1 (stereo not given) | -5.67% (active) | 2.48% (active) | 39.8% | -41.2% (active) | -27.4% (active) | -9.95% (active) | 1.12% (active) | -51.8% (active) | 12.2% | -36.3% (active) | -29.1% (active) | -49.4% (active) | -12.7% (active) | 12.7% | -34.3% (active) | 1.24% (active) | -23.3% (active) | 5.57% (active) | -49.6% (active) | 23.4% |
| Cc1cccc(NC(=O)N/C(N)=N/c2nc(C)c(C)s2)c1 | 71.6% | 10.7% | 58.5% | 65.2% | 78.2% | 75.1% | 48.6% | 56.7% | 62.2% | 28.1% | 22.2% | 18.9% | -3.93% (active) | 65.4% | 45% | 62% | 59.2% | 49.1% | 42.7% | 60.7% |
| COc1cccc(-c2nn(-c3ccccc3)cc2-c2ccnc(NCCNC(=O)Nc3cccc(C(F)(F)F)c3)c2)c1 | 26.2% | 2.52% (active) | 51.2% | -10% (active) | 21.6% | 35.2% | 27.6% | 57.7% | 27.6% | 7.52% (active) | 6.17% (active) | -43.6% (active) | 46.3% | 36% | 19.9% | 17.1% | 39.2% | -7.83% (active) | -77.3% (active) | 32.5% |
| CCCCCCN(CCCCCC)c1ccc(/C=C2/SC(=O)N(c3nc(N4CCCC4)nc(N4CCCC4)n3)C2=O)c(C)c1 | 77.3% | 37.5% | 71.5% | 85.7% | 84.7% | 73.2% | 56.7% | 114% | 72.6% | 69.3% | 57.9% | 51.8% | 83.3% | 84.4% | 53.9% | 53.2% | 58.6% | 52.7% | 71.8% | 74.3% |
| Cc1cc(=O)[nH]c(N=Nc2c(O)[nH]c3ccccc23)n1 | 117% | 116% | 127% | 97.2% | 117% | 105% | 114% | 105% | 112% | 100% | 109% | 106% | 105% | 103% | 103% | 97.9% | 103% | 106% | 99.8% | 111% |
| CC1=C([Se]CC(OC(=O)[C@@H](CO)NC(=O)OC(C)(C)C)C(=O)NC(C)(C)C)C(=O)c2ccccc2C1=O (stereo not given in full) | -71.1% (active) | -37% (active) | -64.9% (active) | -82.2% (active) | -86.2% (active) | -75.1% (active) | -37.4% (active) | -100% (active) | -87.1% (active) | -100% (active) | -74.1% (active) | -8.15% (active) | -100% (active) | -100% (active) | -95.2% (active) | -71.8% (active) | -98.2% (active) | -100% (active) | -96.4% (active) | -100% (active) |
| Cc1ccc(C2SCC(=O)N2Cc2ccccc2)cc1 (stereo not given) | 118% | 110% | 93.3% | 98.3% | 114% | 115% | 95% | 109% | 97.7% | 104% | 100% | 96.9% | 95.1% | 98.9% | 97.6% | 92.1% | 105% | 91.7% | 97.9% | 106% |
| CSc1n(Cc2ccc3ccccc3c2)c(C)c[n+]1Cc1ccc2ccccc2c1 | -12.8% (active) | 8.26% (active) | -25.1% (active) | -30.8% (active) | -26.1% (active) | -11.7% (active) | -23.3% (active) | 8.44% (active) | -41.5% (active) | -14.3% (active) | 24.4% | -11.2% (active) | -32.4% (active) | 3.42% (active) | 2.53% (active) | 0.0083% (active) | -95.8% (active) | -56.2% (active) | -91.5% (active) | -9.19% (active) |
| CC1(c2ccccc2)NC(=O)N(NC(=O)CSc2nc(-c3cccs3)nc3ccccc23)C1=O (stereo not given) | 106% | 88.8% | 100% | 90.9% | 78.1% | 97.8% | 99.3% | 95% | 83.5% | 109% | 91.2% | 108% | 96.4% | 92.2% | 94.6% | 90.8% | 85.2% | 69% | 95.9% | 115% |
| CCOP(=O)(OCC)C1CP(=O)(c2ccccc2)CC(C)=C1Cl (stereo not given) | 104% | 93.4% | 90.9% | 95% | 78.1% | 104% | 96.7% | 104% | 92.2% | 63.2% | 102% | 118% | 90.9% | 104% | 96.9% | 90% | 103% | 95.1% | 88.9% | 104% |
